Shown are actives, neighbours in structure and some others; about 10% of the full set was active somewhere.
HP1b binding inh = blocks HP1-beta chromodomain binding to methylated histone tails. AlphaScreen HP1-beta / biotin-H3K9me3 peptide binding. P83916. actives 0.56% (n = 390,000). AID 540317. Potency, µM (highest dose often 114 µM), usual class: inhibitors; note: nearly all actives have a fitted effect of over 70% in size
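AlphaScreen: HP1-beta (50 nM) preformed 30 min with biotin-H3(1-18)K9me3 peptide (50 nM) in PBS pH 7.4, 0.01% Tween-20. Compound added for 30 min at RT, then streptavidin donor/nickel chelate acceptor beads (10 ug/mL) for 30 min.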
JMJD2A Tudor inh = inhibitors of human JMJD2A Tudor domain; AlphaScreen JMJD2A-Tudor / H3K4me3 peptide binding; actives 4.4% (n = 390,000); AID 504339; Potency, µM (doses to about 114 µM), hits mostly inhibitors; note: nearly all actives have a fitted effect of over 50% in size
BAZ2B inh = BAZ2B (human) inhibition; Q9UIF8; AlphaScreen BAZ2B-H3K14Ac peptide displacement; Potency, µM (series often up to 114 µM), actives largely listed as inhibitors; actives 4.4% (n = 360,000); note: nearly all actives have a fitted effect of over 60% in size
Target sequence (Q9UIF8 whole entry, looked up): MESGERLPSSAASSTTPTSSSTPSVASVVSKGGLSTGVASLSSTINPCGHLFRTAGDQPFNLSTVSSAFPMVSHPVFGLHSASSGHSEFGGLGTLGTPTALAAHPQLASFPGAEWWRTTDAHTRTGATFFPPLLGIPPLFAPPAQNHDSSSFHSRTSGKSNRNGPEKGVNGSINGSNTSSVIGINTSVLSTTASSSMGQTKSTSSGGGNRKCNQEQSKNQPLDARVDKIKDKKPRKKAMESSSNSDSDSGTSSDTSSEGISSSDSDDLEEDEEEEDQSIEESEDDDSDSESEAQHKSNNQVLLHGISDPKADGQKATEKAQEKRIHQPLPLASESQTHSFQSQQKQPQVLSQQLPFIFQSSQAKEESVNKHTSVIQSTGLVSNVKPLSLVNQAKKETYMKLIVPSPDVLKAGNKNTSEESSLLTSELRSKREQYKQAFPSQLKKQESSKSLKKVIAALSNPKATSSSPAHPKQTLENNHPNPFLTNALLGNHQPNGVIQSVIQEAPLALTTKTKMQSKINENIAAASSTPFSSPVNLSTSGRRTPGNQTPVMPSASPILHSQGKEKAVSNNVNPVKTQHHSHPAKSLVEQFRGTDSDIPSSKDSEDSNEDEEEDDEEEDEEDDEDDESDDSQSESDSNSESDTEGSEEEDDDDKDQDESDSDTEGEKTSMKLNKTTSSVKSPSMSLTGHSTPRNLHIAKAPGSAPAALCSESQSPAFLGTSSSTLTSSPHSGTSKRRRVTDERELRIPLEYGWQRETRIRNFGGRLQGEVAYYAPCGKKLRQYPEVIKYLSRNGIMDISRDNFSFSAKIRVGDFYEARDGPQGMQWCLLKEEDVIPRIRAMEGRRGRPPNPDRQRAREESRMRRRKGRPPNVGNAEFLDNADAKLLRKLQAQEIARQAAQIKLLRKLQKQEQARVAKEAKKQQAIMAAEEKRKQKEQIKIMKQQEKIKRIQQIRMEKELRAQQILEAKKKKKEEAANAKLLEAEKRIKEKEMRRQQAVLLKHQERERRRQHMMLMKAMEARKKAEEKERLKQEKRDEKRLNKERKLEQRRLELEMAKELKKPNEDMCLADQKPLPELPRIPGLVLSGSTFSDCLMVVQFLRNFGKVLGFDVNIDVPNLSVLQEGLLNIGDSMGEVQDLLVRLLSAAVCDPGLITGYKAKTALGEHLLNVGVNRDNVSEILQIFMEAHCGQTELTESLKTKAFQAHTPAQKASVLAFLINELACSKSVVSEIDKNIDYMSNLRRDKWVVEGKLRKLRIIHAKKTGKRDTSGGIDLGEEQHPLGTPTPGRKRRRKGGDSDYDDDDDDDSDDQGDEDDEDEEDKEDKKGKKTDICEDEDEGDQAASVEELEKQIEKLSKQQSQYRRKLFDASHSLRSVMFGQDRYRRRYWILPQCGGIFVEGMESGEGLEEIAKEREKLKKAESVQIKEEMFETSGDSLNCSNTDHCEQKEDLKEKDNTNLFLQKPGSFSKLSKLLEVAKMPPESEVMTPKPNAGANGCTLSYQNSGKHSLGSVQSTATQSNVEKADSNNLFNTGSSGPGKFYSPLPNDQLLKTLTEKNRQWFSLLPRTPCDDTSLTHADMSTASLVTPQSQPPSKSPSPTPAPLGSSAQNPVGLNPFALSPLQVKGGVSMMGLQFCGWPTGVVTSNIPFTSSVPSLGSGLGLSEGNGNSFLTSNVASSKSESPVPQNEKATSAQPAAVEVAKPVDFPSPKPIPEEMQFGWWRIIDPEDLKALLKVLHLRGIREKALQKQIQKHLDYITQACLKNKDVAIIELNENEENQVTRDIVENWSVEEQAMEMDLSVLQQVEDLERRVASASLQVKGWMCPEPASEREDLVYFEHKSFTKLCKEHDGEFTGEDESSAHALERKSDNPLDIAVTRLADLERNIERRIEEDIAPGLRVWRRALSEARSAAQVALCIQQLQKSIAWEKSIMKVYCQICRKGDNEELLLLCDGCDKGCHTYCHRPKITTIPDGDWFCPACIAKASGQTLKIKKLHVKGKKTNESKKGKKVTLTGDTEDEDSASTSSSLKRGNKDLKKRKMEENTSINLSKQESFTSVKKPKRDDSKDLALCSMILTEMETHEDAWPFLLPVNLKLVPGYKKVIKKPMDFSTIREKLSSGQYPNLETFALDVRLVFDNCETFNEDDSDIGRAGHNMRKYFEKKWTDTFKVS
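AlphaScreen displacement: compounds (up to 110uM) incubated 30 min at room temperature with a preformed 50 nM BAZ2B/50 nM biotinylated H3K14Ac peptide complex in PBS pH 7.4 with Tween-20. Donor and acceptor beads at 10 ug/mL final added, 20 min light-protected before reading.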
CtBP-E1A inh = CtBP/E1A binding inhibition; AlphaScreen GST-E1A/His-CtBP binding, 1536-well; stronger effect = lower value; activity change, % (concentration not given with the values); actives 0.49% (n = 340,000); AID 651724; in the data active = activity change below about -65%; inconclusive = mostly about -30% to -63%
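Homogeneous bead-based format: GST-tagged E1A captured on glutathione donor beads, His-tagged CtBP on nickel acceptor beads; compounds precede bead addition by 2 h at 37 °C.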
Six1-Eya2 inh = Six1/Eya2 interaction inhibition | actives 0.56% (n = 360,000) | activity change, % (concentration not given with the values) | Q15475+O00167 | AlphaScreen GST-Six1/His-Eya2 binding, biochemical; stronger effect = lower value; in the data active = activity change below about -65%; inconclusive = mostly about -30% to -63%
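Six1/Eya2 binding was read as AlphaScreen signal after compounds were pinned into GST-Six1 plus His-tagged Eya2 (5X stock 250/500 nM) in pH 8.0 Tris/NaCl/TCEP buffer, beads added, then incubated 1 h, 37 C, dark.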
G9a block = inhibitors of human histone lysine methyltransferase G9a; actives 8.8% (n = 350,000); Potency, µM (top dose mostly 102 µM), actives largely listed as inhibitors; G9a H3K9 monomethylation, AlphaScreen, 2 h; note: nearly all actives have a fitted effect of over 75% in size
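Signal arises when biotinylated H3K9 peptide, once monomethylated, bridges streptavidin donor and antibody-captured acceptor beads. Enzyme at 20 nM was preincubated 15 min with test compounds; peptide 500 nM and SAM 20 uM then reacted for 2 h.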
Large screens that a line does not name were inactive. Unless noted, calls come from the whole dose curve; as a rule, active = well fitted inhibition curve with a large enough effect; inconclusive = small, poorly fitted or top-dose-only effect; inactive = no such curve, though single readings can be large or run the other way.

COc1cccc2c(SCC(=O)N/N=C/c3ccc(O)cc3O)cc(C)nc12	CtBP-E1A inh -65.8, Six1-Eya2 inh -78.6
Cc1ccc(S(=O)(=O)Oc2ccccc2/C=C2\SC(=O)NC2=O)cc1	BAZ2B inh inconclusive, G9a block 50.1µM
O=C(N/N=C/c1ccc(F)cc1)c1ccccc1	none
COc1ccc(/C=C2\SC(=S)N(CC(=O)N3CCN(C)CC3)C2=O)cc1	none
C#CCOCCOCCOCCNc1nc(N2CCOCC2)nc(N2CCN(C(=O)[C@H](CCCCN)n3cc([C@@H](N)C(C)CC)nn3)CC2)n1 (stereo partly specified)	G9a block inconclusive
CC1CCCN(C(=O)c2ccc3c(c2NCCO)C(=O)c2ccccc2C3=O)C1 (stereo unspecified)	HP1b binding inh 50.1µM, JMJD2A Tudor inh 44.7µM, BAZ2B inh 39.8µM, CtBP-E1A inh inconclusive, Six1-Eya2 inh inconclusive
OC[C@@H]1CN(Cc2cccs2)C[C@H](n2cnc3c(NCc4ccc(F)cc4)ncnc32)O1	none (no result: HP1b binding inh, JMJD2A Tudor inh, BAZ2B inh, G9a block)
O=C(CCc1ccccc1)NC(=S)Nc1cc(C(F)(F)F)ccc1N1CCOCC1	none
COc1ccc(OCCCCn2c(-c3ccc(Cl)cc3)nc3ccccc3c2=O)cc1	none (no result: CtBP-E1A inh, Six1-Eya2 inh)
C[C@@H]1CCCCO[C@@H](CN(C)CC2CC2)[C@@H](C)CN([C@H](C)CO)C(=O)c2cc(N(C)C)ccc2O1	none (no result: HP1b binding inh, JMJD2A Tudor inh, BAZ2B inh, G9a block)
CN(Cc1ccccc1)S(=O)(=O)c1ccc(NC(=S)NC(=O)C(C)(C)C)cc1	G9a block 3.2µM
COc1ccc(-c2cc3ccccc3n2CC(O)CN2CCC(C)CC2)cc1 (stereo unspecified)	HP1b binding inh inconclusive, JMJD2A Tudor inh 18µM, BAZ2B inh 50µM, G9a block inconclusive
O=C(NC(=S)Nc1ccccc1C(=O)O)c1cncc(Br)c1	HP1b binding inh inconclusive, JMJD2A Tudor inh inconclusive, G9a block 2µM
CCOc1nc(NCCO)nc(NCCC2=CCCCC2)n1	none
CCc1nc2ccc(C(=O)N(C)CCN(C)C)cn2c1N(CC)C(=O)NCCc1ccccc1	none (no result: HP1b binding inh, JMJD2A Tudor inh, BAZ2B inh, G9a block)
NS(=O)(=O)c1ccc(NC(=O)c2ccc3c(c2)OCO3)cc1	G9a block inconclusive
CCN1C(=O)C(CC(=O)Nc2ccc(OC)cc2)N(CCCN2CCN(c3ccc(OC)cc3)CC2)C1=S (stereo unspecified)	JMJD2A Tudor inh 50.1µM, BAZ2B inh 31.6µM, CtBP-E1A inh inconclusive, G9a block inconclusive
COc1ccc(N2Cc3ccc(C(=O)N/N=C\c4ccc(O)cc4O)cc3C2)cc1	BAZ2B inh inconclusive, G9a block 28.2µM (no result: HP1b binding inh, JMJD2A Tudor inh, CtBP-E1A inh, Six1-Eya2 inh)
COc1cc(-c2csc(CCn3nc(C)cc3C)n2)cc(OC)c1OC	G9a block 31.6µM
CC1CN(CCCCSc2ccccc2)CC(C)O1 (stereo unspecified)	none (no result: CtBP-E1A inh)
Cc1c(C(=O)NC2CCS(=O)(=O)C2)oc2ccccc12 (stereo unspecified)	G9a block 45µM
CCCCNc1nc2c(S(=O)(=O)c3ccc(C)c(C)c3)nnn2c2ccsc12	none (no result: CtBP-E1A inh, Six1-Eya2 inh)
CC(=O)c1sc2c(c1C)c(=O)n(-c1ccc(Cl)cc1)c(=O)n2Cc1cc(=O)n2cc(Cl)ccc2n1	none (no result: CtBP-E1A inh, Six1-Eya2 inh)
Cc1nc2cc(NCc3nc4ccccc4n3Cc3ccccc3)ccc2n1C	HP1b binding inh inconclusive, JMJD2A Tudor inh inconclusive, BAZ2B inh 45µM
Cc1cc(Cl)ccc1NC(=O)CCC(=O)O	none
COc1ccc2c(c1)oc(=O)c1c3ccccc3[nH]c21	JMJD2A Tudor inh inconclusive
COc1ccc(-n2nc(C(=O)N3CCN(c4cccc(C(F)(F)F)c4)CC3)c3c4ccccc4n(C)c3c2=O)cc1Cl	none (no result: BAZ2B inh, CtBP-E1A inh, Six1-Eya2 inh)
CCOc1ccc(OCCn2ccnc2)cc1	HP1b binding inh inconclusive, JMJD2A Tudor inh 5µM, BAZ2B inh 50µM, G9a block 10µM
[O-]/C(=C(\C(=S)Nc1cccc2ccccc12)[n+]1ccccc1)c1ccc(Cl)s1	HP1b binding inh inconclusive, JMJD2A Tudor inh inconclusive, BAZ2B inh 35.5µM, G9a block inconclusive
CCOc1cc(CNc2ccc3c(c2)OCCO3)cc(Br)c1OCC	JMJD2A Tudor inh 44.7µM, BAZ2B inh 25.1µM, CtBP-E1A inh inconclusive, Six1-Eya2 inh -66.6 (no result: G9a block)
COc1ccc(NC(=S)NNC(=O)c2nnn(-c3ccccc3)c2C)cc1	Six1-Eya2 inh -78, G9a block 11µM
O=C(/C=C/c1ccc2c(c1)OCCCO2)c1ccccc1O	HP1b binding inh inconclusive, JMJD2A Tudor inh inconclusive, BAZ2B inh inconclusive, G9a block inconclusive
C/C(Cn1cnc([N+](=O)[O-])n1)=N\NC(=O)c1ccc(F)cc1	G9a block 20µM
COc1cc2[nH]c(=S)n(CCN3CCOCC3)c(=O)c2cc1OC	JMJD2A Tudor inh 31.6µM, BAZ2B inh inconclusive, G9a block inconclusive
CCOc1ccc(C(c2c(C)[nH]n(-c3ccccc3)c2=O)c2c(C)[nH]n(-c3ccccc3)c2=O)cc1OC	HP1b binding inh inconclusive, JMJD2A Tudor inh inconclusive, BAZ2B inh inconclusive, G9a block 8.9µM (no result: CtBP-E1A inh, Six1-Eya2 inh)
Cc1cccc(OCc2nnc(SCC(=O)Nc3nccs3)o2)c1	BAZ2B inh 79.4µM, CtBP-E1A inh -93.1, Six1-Eya2 inh -94.4
C/C(=N/O)c1no[n+]([O-])c1/C(C)=N\O	none (no result: G9a block)
OCC[C@@H]1C[C@@H](O)[C@H](O)[C@]2(CCCO2)O1	none (no result: BAZ2B inh, G9a block)
COc1ccc(C2Nc3ccccc3-c3nnc(SC)nc3O2)cc1C (stereo unspecified)	none (no result: CtBP-E1A inh, Six1-Eya2 inh)
Brc1cccc(OCCCCN2CCCCC2)c1	HP1b binding inh inconclusive, JMJD2A Tudor inh 50.1µM, BAZ2B inh inconclusive, G9a block 7.08µM
CCOc1cccc(/C=N/N2CCN(c3ccc(Cl)cc3)CC2)c1O	BAZ2B inh inconclusive
Cc1ccccc1OCCC(=O)NNC(=O)COc1cccc(F)c1	none (no result: BAZ2B inh, G9a block)
COC(=O)c1sccc1NC(=S)N1C(C)CCCC1C (stereo unspecified)	G9a block 10µM (no result: CtBP-E1A inh)
CC(=O)c1ccc(N/N=C2/CCCNC2=O)cc1	none
O=C(O)C1Cc2ccccc2CN1S(=O)(=O)c1ccc2ccccc2c1 (stereo unspecified)	JMJD2A Tudor inh 50µM, BAZ2B inh 50µM, G9a block 7.9µM
CSc1ccc(C2Nc3ccccc3-c3cc(C)nn32)cc1 (stereo unspecified)	none
COc1cccc(OCCOc2ccc(/C=C3\C(=N)N4N=C(S(C)(=O)=O)SC4=NC3=O)cc2OC)c1	JMJD2A Tudor inh 56µM, BAZ2B inh 79µM, G9a block 40µM
Cc1ccc(C(C2=C(O)CC(C)(C)CC2=O)C2C(=O)CC(C)(C)CC2=O)s1 (stereo unspecified)	G9a block inconclusive
CN(C)C(=O)CCc1ccc2c3c([nH]c2c1)[C@]1(C)[C@@H](C(=O)N2CCCCC2)C[C@H](CC(=O)NCCCn2ccnc2)C(=O)N1CC3	none (no result: BAZ2B inh, G9a block)
O=S(=O)(Cc1ccccc1)N1CCN(Cc2ccc(Br)cc2)CC1	HP1b binding inh inconclusive, JMJD2A Tudor inh 3.5µM
CCN(c1ccccc1)S(=O)(=O)c1cc(C(=O)O)ccc1C	BAZ2B inh 50µM
O=C(O)COc1ccc(Oc2ccccc2)cc1	none
COc1cc(NC(=O)c2cc3sccc3n2C)cc(OC)c1	BAZ2B inh inconclusive, G9a block inconclusive

Compound activity (PubChem BioAssay)
